Bioassay records (PubChem)
Rows were chosen to be rich in hits. Some 2.2% of all compounds tested hit in one or more screens of this group.
VLA-4 inh – inhibition in a human VLA-4 binding assay; AID 2557; VLA-4 expressing cells, ligand binding flow cytometry; 0.2% of 330,000 active; P13612; inhibition, % (about 7 µM as worked out from the volumes in the protocol); in the data active = inhibition above about 50%
MEX-5 binding – C. elegans MEX-5 TCR-2 RNA binding activity. MEX-5/FITC-TCR2 RNA binding, fluorescence polarization; active compounds read low. AID 1832. Q9XUB2. activity score (negative = inhibition of binding), % at 10 µM. 0.38% of 300,000 active;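 active = inhibition past about -25% in most replicates, and total fluorescence under double the plate's negative control median, limit read from the data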;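 note: 0% = DMSO and -100% = 5 µM competing unlabeled TCR2 RNA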
Target sequence (Q9XUB2 whole entry, looked up): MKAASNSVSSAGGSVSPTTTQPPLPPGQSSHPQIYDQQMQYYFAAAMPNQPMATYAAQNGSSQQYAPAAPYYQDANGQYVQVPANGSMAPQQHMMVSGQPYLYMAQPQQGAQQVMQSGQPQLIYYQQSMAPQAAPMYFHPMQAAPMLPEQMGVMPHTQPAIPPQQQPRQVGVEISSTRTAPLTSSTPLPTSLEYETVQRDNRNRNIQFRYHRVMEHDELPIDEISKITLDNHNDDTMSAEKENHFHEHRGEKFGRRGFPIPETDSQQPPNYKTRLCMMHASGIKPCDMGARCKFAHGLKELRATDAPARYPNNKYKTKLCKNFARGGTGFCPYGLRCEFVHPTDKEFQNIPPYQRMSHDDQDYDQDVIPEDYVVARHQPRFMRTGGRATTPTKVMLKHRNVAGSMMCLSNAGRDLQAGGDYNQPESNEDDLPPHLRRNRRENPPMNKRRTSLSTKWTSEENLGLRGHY
Exocytosis inh – lytic granule exocytosis inhibition. TALL-104 LAMP-1 surface exposure, flow cytometry; cells stimulated with thapsigargin and PMA. inhibition, % at 10 µM. 0.66% of 360,000 active. AID 651702;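 active = inhibition above about 55%, limit read from the data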
HTR2A ag – agonists of mouse serotonin 5-HT2A receptor (HTR2A). 0.66% of 360,000 active. activation, % at 7.6 µM. P35363. CHO-K1 mHTR2A beta-arrestin complementation, luminescence; percent of 30 µM serotonin response;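 active = activation above a run cutoff, the mean activation of all tested compounds plus 3 SD, cut at about 14% in these data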;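 note: 0% = plate median of compound wells and 100% = 30 µM serotonin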
JMJD2C inh – blocks human GASC-1 demethylase activity; inhibition, % at 2.35 µM; GST-JMJD2C(1-420) H3K9me3 demethylation, DELFIA europium; AID 2099; Q9H3R0; 0.069% of 330,000 active;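 active = more than half of a compound's replicate wells show inhibition beyond 50%, single wells judged on their own value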;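 note: signal counts dimethyl H3K9 product captured on neutravidin plate; 0% = median of DMSO wells and 100% = 0.3 times that DMSO median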
V-ATPase pH – alters yeast V-ATPase proton transport; S. cerevisiae, pHLuorin cytosolic pH fluorescence; 0.37% of 350,000 active; response, % at 10 µM; AID 504577; in the data active = response mostly above about 7.3%, no sharp cut-off; inactive = mostly below about 5.4%; note: actives read high
Exocytosis CP01 – blocks lytic granule exocytosis; shares compounds with Exocytosis inh; AID 651954; TALL-104 cells, LAMP-1 externalization, flow cytometry; stimulated with PMA plus thapsigargin; 11% of 1,500 active; inhibition, % at 10 µM; in the data active = inhibition above about 60%;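 note: 0% = stimulated vehicle wells and 100% = unstimulated wells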
Active calls of the source: *; . = no result given.

SMILES	VLA-4 inh	MEX-5 binding	Exocytosis inh	HTR2A ag	JMJD2C inh	V-ATPase pH	Exocytosis CP01
CC(=O)N1c2ccc(C)cc2C(c2ccccc2)CC1C (stereo not given)	-16.4	-0.7	80.1*	-4.3	-1.3	-1.4	-10.4
c1ccc(-c2cc3nc(NCC4CC4)nc(NCC4CCCCC4)c3s2)cc1	.	.	57.0*	-7.6	.	.	31.9
CCCC(=O)N1CCN(c2nc3ccccc3s2)CC1	1.4	2.2	-1.8	3.1	-2.7	-3.2	.
O=C(NC1CCCCC1)c1cccc(OCc2ccccc2)c1	0.6	1.5	-5.7	-11.6	-5.8	0.8	.
CCOC(=O)N1CCN(c2nc3ccc(C(=O)c4ccccc4)cc3n3cnnc23)CC1	-8.8	1.5	5.4	2.5	-28.0	5.2	.
COc1cccc(-c2cnc3c(NC(C)=O)cc(-c4ccccc4OC)cn23)c1	.	.	75.9*	-3.6	.	.	93.6*
Cc1cc2nc(/C=C/c3nc4cc(C)c(C)cc4[nH]3)[nH]c2cc1C	-5.8	-4.6	0.5	3.9	-23.1	-3.8	.
CC(C)c1ccc(NC(=O)[C@H](NC(=O)[C@@H]2Cc3ccccc3CN2)c2ccccc2)cc1	33.7	1.8	59.4*	-2.6	-8.0	-0.1	-10.0
O=C(COC(=O)c1ccc(S(=O)(=O)N2CCCCC2)cc1)Nc1ccccc1	4.0	.	-5.1	2.7	-0.5	3.1	.
N#Cc1ccccc1NC(=O)CSc1nnc(-c2ccccc2)n1-c1ccccc1	11.7	-6.5	-2.5	4.2	-3.9	2.6	.
CCOC(=O)C1(CCOc2ccccc2)CCN(Cc2cccc(OC)c2)CC1	5.2	-9.8	85.5*	-11.5	-3.2	2.1	-6.4
O=C(O)CC(CC(=O)N1CCN(C(=O)c2ccco2)CC1)c1ccccc1 (stereo not given)	-1.6	-1.4	-0.2	0.0	-4.9	0.8	.
COc1ccc(-n2c(CNC(=O)COc3ccccc3)n[nH]c2=S)cc1	-25.9	0.6	1.2	-1.7	1.8	-0.8	.
CCOC(=O)C1(CCOc2ccccc2)CCN(Cc2cccc(OC)c2O)CC1	6.8	0.3	69.4*	0.6	-28.7	-2.3	-8.6
c1ccc(OCCOCCN2CCN(C(c3ccccc3)c3ccccc3)CC2)cc1	-19.9	2.2	59.0*	-5.5	2.7	-0.4	7.6
CN1CCN(c2ccc(NC(=O)c3cccc(OCc4ccccc4)c3)cc2)CC1	4.3	0.3	58.3*	-5.9	11.5	-2.2	21.9
CC(=O)c1cccc(S(=O)(=O)NC2CCSc3ccccc32)c1 (stereo not given)	-3.8	2.5	21.0	2.1	0.3	0.4	.
CCOc1ccccc1Nc1cc(C)nc2ccc(C)cc12	4.0	0.7	80.9*	-4.6	-10.1	-2.9	-6.9
Cc1ccc(Cl)c(OCC(=O)NCC(c2cccs2)N2CCOCC2)c1 (stereo not given)	-7.3	-1.0	-1.5	2.2	1.5	9.8	.
CC1(C)C(=O)Nc2ccccc2N1C(=O)COC(=O)CSc1ccc(Cl)cc1	4.7	.	-2.8	5.7	1.4	0.8	.
Cc1nc(NC(=O)c2cccs2)ccc1Br	-0.9	0.7	-1.6	1.8	-15.8	1.1	.
O=C1CCC[C@@H]2C[C@@]3(C[C@@H]4CCN1[C@H]24)Nc1cc(Cl)ccc1NC3=NC1CCCCC1	.	.	75.5*	-9.3	.	-5.2	-11.8
N#CC1=C(N)Oc2cc(O)c(Cl)cc2C1c1cccnc1 (stereo not given)	-4.1	-1.2	-0.9	-1.2	27.7	1.1	.
COc1ccc(OC)c(NC(=O)CN(Cc2ccc(F)cc2)C2CCCCC2)c1	15.1	0.3	76.1*	-6.0	-4.2	-2.7	-10.6
COc1ccc(N(CC(=O)NCCC2=CCCCC2)S(=O)(=O)c2ccccc2)cc1	5.0	-1.7	62.3*	1.9	3.5	-7.9	-5.1
CCc1ccc2nc(N(CCCN(C)C)C(=O)c3ccc(S(=O)(=O)N4CCCc5ccccc54)cc3)sc2c1	9.0	2.9	56.5*	-10.9	-11.3	-2.1	23.5
CC1CCN(CCCNC(=O)c2ccc3c(=O)n(Cc4ccc(Cl)cc4)c(=S)[nH]c3c2)CC1	14.2	-4.1	70.7*	-9.9	2.7	-3.1	10.6
CN(CCC1CCOCC1)C(=O)C1CCC(=O)N(CCc2cccc(F)c2)C1 (stereo not given)	0.1	-3.2	-0.2	2.2	2.2	-1.1	.
CC(C(=O)N(C)C1CCS(=O)(=O)C1)N1C(=O)/C(=C/c2ccco2)SC1=S (stereo not given)	5.5	-0.8	-1.9	-2.6	-3.6	5.8	.
